About 7,900 targets were measured; listed, in parts, are those with a hit and a random draw of the rest. About 0.6% of all pairs of compound and target were hits. A number with no mark means an inactive call.
Key:
Test in all cases: log2 fold change, soluble protein after heating vs DMSO (PISA); higher = thermal stabilisation; K562 cells, 10 uM, 30 min; active = over 0.2 and 3.5 SD of the protein, either way, in both replicates (recomputed)
[1] = compound: C1COCCN1CCN2C3=CC=CC=C3N=C2NC(=O)C4=CC(=CC=C4)[N+](=O)[O-] [IRAK-1-4 Inhibitor I]
In short: (§1)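 Quantification of soluble protein used TMTpro 16plex LC-MS/MS, with channel sums equalised. Samples were the supernatant after 21,000xg for 90 min of pooled aliquots from K562 cells (2×10^6 cells/mL) treated with 10 μM compound for 30 min, heated for 3 min over 48°C-58°C, and extracted in PBS with 0.5% NP-40 at 4°C. Values, from duplicates, describe thermal stability against control samples on a log2 fold-change scale.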

[2] = compound: C=CC(=O)N1CCC[C@@H](n2nc(-c3ccc(Oc4ccccc4)cc3)c3c(N)ncnc32)C1 [ibrutinib]
In short: as §1

[3] = compound: CC(=O)c1cnc2ccc(-c3cc(Cl)c(O)c(Cl)c3)nc2c1N[C@H]1CC[C@H](CN(C)C)CC1
In short: as §1

[4] = compound: CC(C)(C)Cn1c(N)nc2ccc(-c3[nH]c(C(C)(C)C)nc3-c3ccc(F)cc3)nc21 [ralimetinib]
In short: as §1

[5] = compound: CC(C)(O)CC(=O)NCCn1ccc2ncnc(Nc3ccc(Oc4cccc(C(F)(F)F)c4)c(Cl)c3)c21
In short: as §1

[6] = compound: CC(C)C1=C2N=C(C=C(N2N=C1)NCC3=CC=CC=C3)NCCCCCCN
In short: as §1

[7] = compound: CC(C)C[C@@H](C=O)NC(=O)[C@H](CC(C)C)NC(=O)[C@H](CC(C)C)NC(=O)OCc1ccccc1
In short: as §1

[8] = compound: CC(C)N(C[C@H]1O[C@@H](n2cnc3c(N)ncnc32)[C@H](O)[C@@H]1O)[C@H]1C[C@@H](CCc2nc3cc(C(C)(C)C)ccc3[nH]2)C1 [pinometostat]
In short: as §1

[9] = compound: CC1=C(C(CC(=O)N1)C2=CC=C(C=C2)C(F)(F)F)C(=O)NC3=C(C=C4C(=C3)C=NN4)F
In short: as §1

[10] = compound: CC1=C(C2=C(C=C1)C(=O)C3=CC=CC=C3N2CCCN)C
In short: as §1

[11] = compound: CC1=C(C=C(C=C1)NC(=O)C2=CC(=CC=C2)C(C)(C)C#N)NC3=CC4=C(C=C3)N=CN(C4=O)C
In short: as §1

[12] = compound: CC1=C(C=C(C=C1)NC(=O)C2=CC(=CC=C2)N(C)C)NC(=O)C3=CC=C(C=C3)O
In short: as §1

[13] = compound: CC1=CC=C(C=C1)SC2=C3C=C(SC3=CN=C2)C(=O)N
In short: as §1

[14] = compound: CC1=NC(=CC=C1)C2=C(N=C(N2)C(C)(C)C)C3=CC4=NC=CN=C4C=C3
In short: as §1

[15] = compound: CCCCN(Cc1ccc(C(=O)NO)cc1)C(=O)Nc1ccccc1 [Nexturastat A]
In short: as §1

[16] = compound: CCCS(=O)(=O)Nc1ccc(F)c(C(=O)c2c[nH]c3ncc(-c4ccc(Cl)cc4)cc23)c1F [vemurafenib]
In short: as §1

[17] = compound: CCCS(=O)(=O)Nc1ccc(F)c(C(=O)c2c[nH]c3ncc(Cl)cc23)c1F
In short: as §1

[18] = compound: CCCc1cc(C)[nH]c(=O)c1CNC(=O)c1cc(-c2ccnc(N3CCN(C)CC3)c2)cc2c1cnn2C(C)C
In short: as §1

[19] = compound: CCN(CC)Cc1ccc2cc(COC(=O)Nc3ccc(C(=O)NO)cc3)ccc2c1 [givinostat]
In short: as §1

[20] = compound: CCN(CCCOc1ccc2c(Nc3cc(CC(=O)Nc4cccc(F)c4)[nH]n3)ncnc2c1)CCOP(=O)(O)O [barasertib]
In short: as §1

Chain of UniProt O60701 (O60701 whole entry, looked up): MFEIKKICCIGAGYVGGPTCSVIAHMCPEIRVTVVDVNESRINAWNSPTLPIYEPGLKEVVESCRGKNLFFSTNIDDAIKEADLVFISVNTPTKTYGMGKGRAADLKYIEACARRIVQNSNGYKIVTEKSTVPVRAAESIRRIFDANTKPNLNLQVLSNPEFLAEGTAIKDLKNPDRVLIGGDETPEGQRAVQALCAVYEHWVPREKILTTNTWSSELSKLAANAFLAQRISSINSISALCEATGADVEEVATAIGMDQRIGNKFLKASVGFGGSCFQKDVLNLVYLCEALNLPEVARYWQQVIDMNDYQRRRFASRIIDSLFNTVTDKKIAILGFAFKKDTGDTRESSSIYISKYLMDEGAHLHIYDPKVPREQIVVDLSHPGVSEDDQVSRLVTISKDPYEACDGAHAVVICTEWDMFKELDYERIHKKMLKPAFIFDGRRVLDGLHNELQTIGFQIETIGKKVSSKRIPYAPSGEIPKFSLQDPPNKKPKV
Chain of UniProt P54578 (P54578 whole entry, looked up): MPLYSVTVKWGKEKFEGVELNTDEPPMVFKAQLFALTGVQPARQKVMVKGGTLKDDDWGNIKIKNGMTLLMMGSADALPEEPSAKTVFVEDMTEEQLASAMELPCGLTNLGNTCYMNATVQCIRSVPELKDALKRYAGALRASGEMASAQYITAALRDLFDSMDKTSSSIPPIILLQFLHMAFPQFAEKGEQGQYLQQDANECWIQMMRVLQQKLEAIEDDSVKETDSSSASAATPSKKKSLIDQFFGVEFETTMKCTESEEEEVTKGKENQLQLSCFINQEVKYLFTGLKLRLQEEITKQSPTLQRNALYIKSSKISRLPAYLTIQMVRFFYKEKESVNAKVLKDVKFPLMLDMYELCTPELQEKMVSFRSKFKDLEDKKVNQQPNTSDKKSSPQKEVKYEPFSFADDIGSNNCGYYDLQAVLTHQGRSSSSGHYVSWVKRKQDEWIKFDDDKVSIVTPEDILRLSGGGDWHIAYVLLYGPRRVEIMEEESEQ
Chain of UniProt O14980 (O14980 whole entry, looked up): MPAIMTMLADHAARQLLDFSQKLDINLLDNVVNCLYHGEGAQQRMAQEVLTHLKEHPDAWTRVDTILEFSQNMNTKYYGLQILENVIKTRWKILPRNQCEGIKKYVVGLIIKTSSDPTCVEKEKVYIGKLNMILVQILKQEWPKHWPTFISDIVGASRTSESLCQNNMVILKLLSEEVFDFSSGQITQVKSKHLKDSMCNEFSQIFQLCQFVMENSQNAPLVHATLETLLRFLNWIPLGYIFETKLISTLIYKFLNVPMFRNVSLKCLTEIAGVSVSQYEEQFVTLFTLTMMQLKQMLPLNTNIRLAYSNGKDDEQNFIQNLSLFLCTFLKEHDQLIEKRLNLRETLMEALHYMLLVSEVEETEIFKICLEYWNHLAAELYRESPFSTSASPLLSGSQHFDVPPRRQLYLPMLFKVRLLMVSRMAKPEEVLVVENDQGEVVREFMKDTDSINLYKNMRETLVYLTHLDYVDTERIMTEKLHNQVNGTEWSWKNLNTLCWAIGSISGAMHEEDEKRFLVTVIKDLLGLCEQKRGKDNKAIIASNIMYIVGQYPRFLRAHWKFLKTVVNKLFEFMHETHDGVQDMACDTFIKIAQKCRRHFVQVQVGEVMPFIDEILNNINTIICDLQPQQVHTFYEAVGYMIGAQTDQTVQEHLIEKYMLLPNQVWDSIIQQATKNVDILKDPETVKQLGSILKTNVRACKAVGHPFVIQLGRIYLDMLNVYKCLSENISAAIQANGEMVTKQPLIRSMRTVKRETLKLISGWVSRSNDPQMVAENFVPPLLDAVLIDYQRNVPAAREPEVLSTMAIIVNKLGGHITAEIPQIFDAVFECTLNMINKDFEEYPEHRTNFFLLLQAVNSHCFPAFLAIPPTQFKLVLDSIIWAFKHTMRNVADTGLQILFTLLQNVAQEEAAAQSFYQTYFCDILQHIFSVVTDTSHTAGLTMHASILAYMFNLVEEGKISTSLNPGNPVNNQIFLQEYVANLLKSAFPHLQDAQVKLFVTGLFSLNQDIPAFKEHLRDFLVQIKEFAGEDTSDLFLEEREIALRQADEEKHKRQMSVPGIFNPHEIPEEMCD
Chain of UniProt O43396 (O43396 whole entry, looked up): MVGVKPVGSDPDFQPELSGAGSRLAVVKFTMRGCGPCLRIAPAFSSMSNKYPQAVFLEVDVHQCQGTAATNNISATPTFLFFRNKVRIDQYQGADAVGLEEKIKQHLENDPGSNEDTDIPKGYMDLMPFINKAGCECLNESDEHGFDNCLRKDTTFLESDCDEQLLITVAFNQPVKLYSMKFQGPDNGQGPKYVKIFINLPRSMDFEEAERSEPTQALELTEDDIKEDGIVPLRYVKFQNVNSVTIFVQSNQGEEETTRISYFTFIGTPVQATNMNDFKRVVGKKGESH
Chain of UniProt P28908 (P28908 whole entry, looked up): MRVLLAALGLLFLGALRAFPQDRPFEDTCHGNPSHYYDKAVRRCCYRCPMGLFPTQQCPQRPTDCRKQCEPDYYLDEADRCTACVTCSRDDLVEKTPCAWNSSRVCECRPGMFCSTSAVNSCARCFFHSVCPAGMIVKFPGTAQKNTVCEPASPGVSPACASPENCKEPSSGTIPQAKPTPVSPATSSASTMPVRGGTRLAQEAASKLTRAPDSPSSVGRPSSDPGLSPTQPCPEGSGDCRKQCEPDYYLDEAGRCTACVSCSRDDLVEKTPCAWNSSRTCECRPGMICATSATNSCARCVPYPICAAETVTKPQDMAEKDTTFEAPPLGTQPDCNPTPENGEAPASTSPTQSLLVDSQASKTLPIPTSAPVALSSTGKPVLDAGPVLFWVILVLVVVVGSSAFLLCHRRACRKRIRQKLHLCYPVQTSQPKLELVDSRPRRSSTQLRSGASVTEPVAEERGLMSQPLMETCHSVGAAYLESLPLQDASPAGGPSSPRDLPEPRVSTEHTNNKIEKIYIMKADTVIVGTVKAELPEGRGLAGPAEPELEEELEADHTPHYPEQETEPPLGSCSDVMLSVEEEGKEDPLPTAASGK
Chain of UniProt O94874 (O94874 whole entry, looked up): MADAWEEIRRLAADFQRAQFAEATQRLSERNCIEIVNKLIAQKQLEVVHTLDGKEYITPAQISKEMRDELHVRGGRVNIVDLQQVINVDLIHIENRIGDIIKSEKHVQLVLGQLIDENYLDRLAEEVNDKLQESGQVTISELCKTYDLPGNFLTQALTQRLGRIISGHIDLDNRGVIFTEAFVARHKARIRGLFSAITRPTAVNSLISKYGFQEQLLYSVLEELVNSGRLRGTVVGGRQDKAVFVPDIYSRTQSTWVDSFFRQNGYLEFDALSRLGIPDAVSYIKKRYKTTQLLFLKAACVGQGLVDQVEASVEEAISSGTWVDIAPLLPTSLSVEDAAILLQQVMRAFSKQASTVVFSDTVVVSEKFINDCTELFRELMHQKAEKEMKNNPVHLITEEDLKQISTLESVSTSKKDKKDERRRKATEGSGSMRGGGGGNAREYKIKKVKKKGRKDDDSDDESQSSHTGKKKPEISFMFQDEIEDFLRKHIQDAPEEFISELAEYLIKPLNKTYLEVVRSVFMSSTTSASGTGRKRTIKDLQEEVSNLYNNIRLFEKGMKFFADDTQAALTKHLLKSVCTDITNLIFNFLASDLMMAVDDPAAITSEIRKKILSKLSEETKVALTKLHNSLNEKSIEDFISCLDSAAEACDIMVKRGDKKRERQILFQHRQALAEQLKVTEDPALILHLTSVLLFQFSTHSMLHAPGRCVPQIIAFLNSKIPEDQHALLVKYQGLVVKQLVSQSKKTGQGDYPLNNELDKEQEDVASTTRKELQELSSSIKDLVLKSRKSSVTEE
Chain of UniProt O95801 (O95801 whole entry, looked up): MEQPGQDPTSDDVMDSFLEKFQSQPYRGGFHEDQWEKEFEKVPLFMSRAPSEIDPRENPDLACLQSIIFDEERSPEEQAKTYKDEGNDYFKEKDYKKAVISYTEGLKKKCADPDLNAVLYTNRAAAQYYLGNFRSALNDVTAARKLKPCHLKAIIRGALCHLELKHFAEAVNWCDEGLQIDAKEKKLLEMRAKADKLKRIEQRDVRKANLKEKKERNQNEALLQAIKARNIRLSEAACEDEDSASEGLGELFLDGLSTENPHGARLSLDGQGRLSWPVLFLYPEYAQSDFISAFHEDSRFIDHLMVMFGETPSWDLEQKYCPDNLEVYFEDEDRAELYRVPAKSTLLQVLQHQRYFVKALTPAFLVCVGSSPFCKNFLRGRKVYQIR
Chain of UniProt Q96HV5 (Q96HV5 whole entry, looked up): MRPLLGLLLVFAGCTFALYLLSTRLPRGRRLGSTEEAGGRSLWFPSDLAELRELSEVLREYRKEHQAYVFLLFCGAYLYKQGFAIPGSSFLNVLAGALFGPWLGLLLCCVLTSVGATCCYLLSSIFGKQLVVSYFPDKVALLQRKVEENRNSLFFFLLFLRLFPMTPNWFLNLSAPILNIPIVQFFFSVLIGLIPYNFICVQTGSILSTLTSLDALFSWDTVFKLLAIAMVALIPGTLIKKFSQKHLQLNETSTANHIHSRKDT
Chain of UniProt O75554 (O75554 whole entry, looked up): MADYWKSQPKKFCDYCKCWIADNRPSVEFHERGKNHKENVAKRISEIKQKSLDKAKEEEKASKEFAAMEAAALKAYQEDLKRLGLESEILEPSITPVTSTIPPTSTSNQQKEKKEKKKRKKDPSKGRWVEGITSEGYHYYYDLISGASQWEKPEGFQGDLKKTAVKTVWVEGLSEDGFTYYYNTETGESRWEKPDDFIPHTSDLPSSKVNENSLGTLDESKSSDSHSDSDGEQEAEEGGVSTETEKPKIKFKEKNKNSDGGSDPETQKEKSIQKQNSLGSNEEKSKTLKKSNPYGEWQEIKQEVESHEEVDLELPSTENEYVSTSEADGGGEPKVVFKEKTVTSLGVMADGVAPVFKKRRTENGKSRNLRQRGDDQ
Chain of UniProt P51809 (P51809 whole entry, looked up): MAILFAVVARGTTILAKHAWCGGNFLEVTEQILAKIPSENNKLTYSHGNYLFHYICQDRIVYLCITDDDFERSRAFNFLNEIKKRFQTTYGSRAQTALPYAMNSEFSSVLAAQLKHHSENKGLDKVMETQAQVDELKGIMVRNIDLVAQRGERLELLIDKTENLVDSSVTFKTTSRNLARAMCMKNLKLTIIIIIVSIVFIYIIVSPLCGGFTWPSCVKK

Row | Target | log2 fold change [1] | log2 fold change [2] | log2 fold change [3] | log2 fold change [4] | log2 fold change [5] | log2 fold change [6] | log2 fold change [7] | log2 fold change [8] | log2 fold change [9] | log2 fold change [10] | log2 fold change [11] | log2 fold change [12] | log2 fold change [13] | log2 fold change [14] | log2 fold change [15] | log2 fold change [16] | log2 fold change [17] | log2 fold change [18] | log2 fold change [19] | log2 fold change [20]
1 | XPO1 (UniProt O14980) | -0.013 | -0.045 | 0.011 | 0.018 | -0.196 | -0.282 (active) | -0.04 | -0.013 | -0.001 | -0.011 | 0.072 | -0.063 | 0.025 | 0.081 | -0.061 | 0.086 | 0.101 | -0.011 | 0.024 | 0.039
2 | USP14 (UniProt P54578) | -0.013 | -0.045 | -0.004 | 0.021 | -0.028 | -0.068 | 0.044 | -0.031 | 0 | 0.014 | 0.023 | -0.018 | 0.01 | 0.034 | -0.069 | 0.021 | 0.093 | 0.012 | -0.006 | 0.032
3 | UFL1 (UniProt O94874) | -0.048 | -0.037 | -0.022 | 0.073 | -0.055 | -0.142 | 0.015 | 0.042 | -0.017 | 0.026 | -0.009 | -0.089 | 0.011 | 0.048 | 0.091 | 0.083 | 0.089 | 0.043 | 0.08 | 0.031
4 | TMEM41A (UniProt Q96HV5) | -0.022 | -0.007 | -0.04 | 0.033 | 0.022 | 0.043 | -0.079 | -0.06 | 0.035 | 0.151 | 0.039 | 0.093 | 0.002 | 0.014 | -0.138 | -0.163 | -0.101 | -0.021 | -0.043 | 0.001
5 | VAMP7 (UniProt P51809) | 0.018 | -0.048 | -0.041 | -0.022 | -0.006 | -0.169 | -0.001 | -0.027 | -0.011 | 0.025 | -0.014 | 0.011 | 0.053 | 0.005 | -0.069 | 0.022 | -0.01 | -0.016 | 0.011 | 0.017
6 | VTI1A (UniProt Q96AJ9) | 0.095 | 0.012 | -0.009 | -0.111 | 0.019 | 0.005 | 0.028 | -0.016 | 0.028 | -0.01 | -0.039 | 0.015 | 0.011 | 0.095 | -0.023 | -0.014 | -0.035 | 0.052 | -0.013 | -0.009
7 | UGDH (UniProt O60701) | -0.019 | 0.03 | -0.616 (active) | -0.046 | -0.038 | 0.017 | -0.043 | -0.105 | 0.004 | 0.078 | 0.039 | -0.005 | 0.028 | 0.083 | -0.064 | 0.043 | 0.102 | -0.097 | 0.031 | 0.079
8 | UBA1 (UniProt P22314) | -0.145 | -0.058 | -0.047 | 0.068 | -0.15 | -0.363 (active) | -0.055 | 0.019 | 0.023 | 0.336 | 0.039 | -0.054 | 0.048 | 0.006 | -0.066 | 0.084 | 0.089 | 0.058 | 0.074 | 0.138
9 | TNFRSF8 (UniProt P28908) | 0.056 | 0.046 | 0.005 | -0.143 | 0.016 | 0.219 (active) | 0.074 | -0.01 | 0.003 | -0.022 | -0.047 | 0.01 | -0.076 | -0.005 | 0.008 | -0.028 | -0.015 | 0.031 | -0.007 | -0.006
10 | TXNL1 (UniProt O43396) | -0.035 | -0.014 | -0.001 | -0.003 | -0.03 | -0.052 | 0.278 (active) | -0.029 | -0.027 | 0.038 | 0.02 | -0.105 | 0.007 | 0.098 | 0.117 | 0.037 | 0.079 | 0.015 | 0.114 | 0.045
11 | WBP4 (UniProt O75554) | 0.082 | -0.001 | 0.033 | -0.057 | -0.001 | 0.098 | 0.041 | -0.06 | -0.003 | 0.02 | 0.105 | 0.044 | 0.057 | -0.036 | -0.047 | 0.022 | 0.011 | 0 | -0.043 | -0.022
12 | USO1 isoform 2 (UniProt O60763) | 0.05 | -0.025 | 0.066 | 0.004 | -0.061 | -0.108 | -0.01 | 0.008 | -0.011 | -0.005 | 0.009 | -0.013 | 0.02 | 0.038 | -0.029 | 0.063 | 0.062 | -0.018 | 0 | 0.031
13 | UBE4B isoform 4 (UniProt O95155) | 0.008 | -0.031 | 0.006 | 0.057 | -0.117 | -0.041 | 0.047 | 0 | 0.004 | -0.005 | 0.007 | -0.012 | 0.001 | 0.014 | -0.017 | 0.024 | 0.045 | -0.008 | 0.008 | 0.042
14 | TTI1 (UniProt O43156) | -0.012 | 0.009 | -0.065 | 0.1 | -0.113 | -0.059 | 0.016 | 0.13 | -0.011 | 0.074 | 0.147 | -0.027 | 0.086 | -0.026 | 0.02 | 0.082 | 0.095 | -0.016 | 0.135 | 0.068
15 | VARS2, A0A0G2JL52 | 0.012 | 0.014 | -0.03 | 0.064 | -0.074 | -0.177 | 0.025 | -0.014 | 0.003 | 0.082 | -0.003 | 0.005 | -0.025 | 0.012 | 0.005 | 0.03 | 0.047 | -0.018 | -0.015 | 0.052
16 | TTC4 (UniProt O95801) | -0.058 | -0.031 | -0.052 | 0.168 | -0.072 | -0.119 | 0.024 | -0.015 | -0.001 | 0 | 0.051 | -0.066 | 0.032 | 0.046 | 0.052 | 0.059 | 0.106 | 0.013 | -0.015 | 0.072

Source: the supplement of paper PMC10849652
